Screen size: about 150,000 compounds; about 180 (0.12%) were called active. Not shown: some 6% with an inconclusive outcome. The entries come from a sample that favours actives as a whole. Where a call stands in place of a potency, no number is given. A number with no mark means an inactive call. Calls come from the whole dose curve; as a rule, active = well fitted cell-killing curve with a large enough effect; inconclusive = small, poorly fitted or top-dose-only effect, or effect the other way; inactive = flat fitted curve, though single readings scatter.
Assay: GF-AFC viability counterscreen for inhibitors of alpha-synuclein gene (SNCA) expression; note: nearly all actives have a fitted effect of over 30% in size
Conditions: HEK-293-SNCA-luc viability, GF-AFC fluorescence, 24 h; series mostly up to 57.1 µM
Text: Assay Submitter (PI): Daniel R. Scoles Ph.D.
Department of Neurology, University of Utah, Salt Lake City, Utah
Accumulation of alpha-synuclein is a main underlying pathological feature of Parkinson's disease (PD) and alpha-synucleinopathies, for which lowering expression of the alpha-synuclein gene (SNCA) is a potential therapeutic avenue. Using a cell-based luciferase reporter of SNCA expression we performed a quantitative high throughput screen (qHTS) of 155,885 compounds in dose response. The screening assay was generated using genome editing to insert the luciferase gene downstream and in frame of the SNCA gene in HEK-293 cells (1). A viability counterscreen using GF-AFC was used to eliminate cytotoxic and false positive compounds. After in silico analysis (clustering, removal of frequent hitter nuisance chemotypes), inhibitor compounds from the primary screen were selected for follow up and re-tested at 11-doses in the SNCA-luc cells (luciferase and GF-AFC confirmation), and in CMV-luc expressing cell line to flag general transcriptional repressors.
Described herein are the results of the GF-AFC viability counterscreen for SNCA inhibitors; inactivity (no decrease in fluorescence signal, not cytotoxic) is the desired output for this assay.
1. Dansithong, W., Paul, S., Scoles, D. R., Pulst, S. M., and Huynh, D. P. (2015) Generation of SNCA Cell Models Using Zinc Finger Nuclease (ZFN) Technology for Efficient High-Throughput Drug Screening. PLoS ONE 10, e0136930.
SEQUENCE No. (e.g., 1, 2, 3, etc.); […] (e.g., Cells, Incubation, Reagent, etc.); VALUE; DESCRIPTION
1; Cells; 4 uL; Dispense 1500 HEK-293-SNCA-luc cells/well into Greiner 1536-well white / solid bottom tissue culture treated plate. The plate was covered with metal lids with gas-exchange holes.
2; Incubate; 24 hours; Incubate at 37C, 5% CO2, 95% RH.
3; Compounds; 23 nL; Compounds and controls were transferred via a Kalypsys Pin Tool (Wako USA) equipped with a 1536-slotted pin array. The plate was covered with metal lids with gas-exchange holes.
4; Incubate; 24 hours; Incubate at 37C, 5% CO2, 95% RH.
5; Dispense; 1 uL; Dispense Gly-Phe-7-amino-4-trifluoromethylcoumarin (GF-AFC, prepared at 125 uM in PBS) was added. The plate was covered with metal lids with gas-exchange holes.
6; Incubate; 30 min; Incubate at 37C, 5% CO2.
7; Detector; Fluorescence; Measure fluorescence with ViewLux microplate reader (PerkinElmer) equipped with 405/10 excitation and 540/25 emission filters.
8; Dispense; 3 uL; Dispense ONE-Glo ([…]) lucifase detection reagent was added to each well. Plates were covered with metal lids with gas-exchange holes.
9; Incubate; 15 min; Incubate at room temperature.
10; Detector; Luminescence; Measure luminescence with ViewLux microplate reader (PerkinElmer) equipped with clear filters.
NOTES (numbers refer to sequence above)
1; HEK-293-SNCA-luc were cultured and suspended in phenol-red free DMEM (4.5 g/L glucose, 25 mM HEPES, cat #21063 (Thermo)).
3; Compounds were added to the assay plate in an 11-point intra plate dose response, 1:3 titration in DMSO with a final concentration range of […]. Vehicle-only plates, with DMSO being pin-transferred to every well, were inserted at the beginning of screening runs to confirm expected assay performance. Activity was normalized to wells containing medium only (-100% activity, full inhibition) and SNCA-luc cells treated with DMSO vehicle control (0% activity), contained on the same plate as test samples.
10; Signals were analyzed, and dose-response curves were fit using the Hill equation. Compounds in curve classes -1.1, -1.2, -2.1, -2.2 in the SNCA-luc assay were considered active. Compounds were eliminated from further consideration if also active (curve class -1.1, -1.2, -1.3, -1.4, -2.1, -2.2, -2.3, -2.4) in the GF-AFC cytotoxicity assay.
Potency is the fitted concentration of half-maximal effect.

Structure (SMILES)	Potency	activity change, negative = cytotoxicity
COc1cccc([C@@H]2CN(C(=O)CCCn3cnnn3)C[C@H]2C(=O)O)c1	inactive	–
COc1ccc(CNC[C@H]2O[C@H](Cc3cc(-c4ccc(OC)cc4)on3)CC[C@@H]2O)cc1	inactive	–
CCOc1ccc(NC(=O)CN(Cc2ccccc2)S(=O)(=O)c2ccc(Cl)cc2)cc1	inactive	–
c1cn(-c2ccc(N3CCCCCC3)nc2)c(-c2cc3n(n2)CCCNC3)n1	inactive	–
O=C(Nc1ccccc1)N1CCC(C(=O)N2CCCC(c3nc4ccncc4[nH]3)C2)CC1 (stereo not drawn)	inactive	–
CC1(c2ccccc2)N(Cc2ccc(O)cc2)C(=O)OC12CCN(Cc1ccc(C#N)cc1)CC2 (stereo not drawn)	inactive	–
CC(C)NC(=O)N1CC(Oc2ccc(-c3noc(-c4cccnc4)n3)cc2)C1	inactive	–
COc1cccc(CNC(=O)c2cn3cc(-c4ccc(C)cc4)sc3n2)c1	inactive	–
O=C(Nc1cccc(Cl)c1)C1CCCN(c2ccnc3ccnn23)C1 (stereo not drawn)	inactive	–
COC(=O)CNC(=O)C1CCCN1Cc1ccc(-c2cc(C)cc(C)c2)cc1 (stereo not drawn)	inactive	–
Cc1ccc(C(=O)N2CCCC(c3nc(C4CCOCC4)no3)C2)cn1 (stereo not drawn)	inactive	–
CCOc1ccc(N(Cc2ccccc2)C(=O)c2nc(S(C)(=O)=O)ncc2Cl)cc1	5.62 µM (active)	–
Cc1ccc(NC(=O)Cn2ccn3nc4c(c3c2=O)CCCCC4)cc1	inactive	–
O=C(c1cccc(C(F)(F)F)c1)N1C[C@@H](CO)[C@H](c2ccccn2)C1	inactive	–
FC(F)(F)c1cccc(C2=NOC3(CCCN(Cc4ccccn4)C3)C2)c1 (stereo not drawn)	inactive	–
O=C(NC[C@H]1OC[C@@H](NCc2ccccn2)[C@@H]1O)C1CCCC1	inactive	–
O=C1NC2(CCN(C(=O)c3ccccc3)C2)COc2ccccc21 (stereo not drawn)	inactive	–
CCOc1ccc(N(Cc2ccccc2)C(=O)c2nc(SCC)ncc2Cl)cc1	inactive	–
CC(C)c1ccc(S(=O)(=O)N2CCc3nn(C)c(=O)n3CC2)cc1	inactive	–
CC(=O)NC[C@H]1COCc2nc3cc(NC(C)=O)ccc3n21	inactive	–
CSCC(=O)N1CCC2(CC1)CC(c1ccccc1)CN(C)C2 (stereo not drawn)	inactive	–

Structure (SMILES)	Potency	activity change, negative = cytotoxicity
CCCNC(=O)N1CCC2(CC1)CC(C(=O)N1CCOCC1)N(C)C2 (stereo not drawn)	inactive	–
COC[C@@H]1[C@H](NC(=O)C2(Cn3ccnc3)CC2)[C@@H]2CCO[C@H]12	inactive	–
COc1cccc(CNC(=O)c2cc(-c3ccccc3)nc3c2cnn3C)c1	inactive	–
O=C(NCc1cccnc1)c1cn2cc(-c3cccc(C(F)(F)F)c3)sc2n1	inactive	–
CN(Cc1ccsc1)C(=O)C1CCCN(C2CCN(C(=O)C3CC3)CC2)C1 (stereo not drawn)	inactive	–
O=C([C@H]1CCCN1C(=O)c1ccc(Cl)nc1)N1CCCC(c2nc3ccncc3[nH]2)C1 (stereo partly drawn)	inactive	–
CC(C)Cn1c(=O)c(C(=O)NCc2ccccc2Cl)nc2cccnc21	inactive	–
O=C(O)CCNC(=O)Cn1nc2c(cc1=O)CCCC2	inactive	–
CCOC(=O)C1CCCN(C(=O)C2CCc3nnc(CN[S+](C)(=O)[O-])n32)C1 (stereo not drawn)	inactive	–
O=C(NCCC1CCN(C(=O)Nc2ccc(F)cc2)CC1)c1ccccn1	inactive	–
CCC1Oc2ccc(NC(=O)c3c(F)cccc3F)cc2CN(CCc2ccc(F)cc2)C1=O (stereo not drawn)	inactive	–
COc1ccc(-c2cc3c(nc2-c2ccccc2)nc(C(=O)NCCN(C)C)n3C)cc1OC	inactive	–
COCCN(C)Cc1ccc(CC2CCN(C(=O)C3(c4ccc(OC)cc4)CC3)CC2)cc1	inactive	–
CCCCS(=O)(=O)c1oc(-c2cccs2)nc1S(=O)(=O)c1ccccc1	12.6 µM (active)	–
COc1ccc(C(=O)N2CCC3(CC2)N(c2ccccc2)C(=O)CS3(=O)=O)cc1F	inactive	–
COC(=O)[C@@H]1Cc2c([nH]c3ccccc23)[C@H]2C[C@H](NCCNC(C)=O)C[C@@H](c3ccc(C)cc3)N21	inactive	–
COc1ccc(-c2cc(-c3cnc4[nH]ccc4c3)cn3cncc23)cn1	inactive	–
COc1ccc(C(=O)N2C(C(=O)NCC(C)C)COC23CCN(C(=O)C2CCC2)CC3)cc1 (stereo not drawn)	inactive	–
CC(C)C(=O)N1CCC2(CC1)OC(=O)N(Cc1ccccc1F)C2(C)c1ccccc1 (stereo not drawn)	inactive	–
Cc1cccc(N2Cc3c(NCCCN4CCCCC4)ncnc3N(C)CC2=O)c1	inactive	–
O=C(c1ccc(F)cc1)N1CCC(C(=O)N2CCC(c3ccccc3)CC2)CC1	inactive	–

Structure (SMILES)	Potency	activity change, negative = cytotoxicity
CC1=C[C@@H](CNC(C)C)[C@H](C(C)C)C[C@H]1Cc1nnc(-c2ccncc2)o1	–	-22.8% [at 87.6 µM]
COC(=O)[C@@H]1Cc2c([nH]c3ccccc23)[C@H]2C[C@@H](NCCN3CCOCC3)C[C@@H](c3ccccc3F)N21	28.2 µM (active)	–
Cc1ccc(F)cc1S(=O)(=O)N1CCC(OC2CCN(Cc3ccccc3)CC2)CC1	inactive	–
O=C(C[C@@H]1CCNC[C@@H]1Cc1cc(CC2CCCCC2)on1)NC1CCCCC1	inactive	–
COCCOc1ccc(-c2noc([C@@H]3CCCN3C3CCC3)n2)cn1	inactive	–
CCOc1ccc(C(=O)N2C[C@@H](CO)[C@H](c3ccncc3)C2)cc1	inactive	–
Cc1c(C(F)(F)F)nc(-c2ccc(CN3CCNCC3)cc2)[nH]c1=O	inactive	–
Cc1noc(C)c1CNC(=O)[C@H]1CN(Cc2ccccc2)C[C@H]1C(=O)O	inactive	–
Cc1ccnc(NC(=O)C2CC(=O)N(c3n[nH]c4cc(Br)ccc34)C2)c1 (stereo not drawn)	inactive	–
O=C(c1ccoc1)N1CCC(N2C(=O)[C@H]3CN(Cc4ccccc4)C[C@H]3C2=O)CC1	inactive	–
COCCOC1CN(C2CCN(S(=O)(=O)c3cccs3)CC2)C12CCCCC2 (stereo not drawn)	inactive	–
COc1cc(CNCCOc2ccccc2)ccc1OCC(O)CN1CCOCC1 (stereo not drawn)	inactive	–
COc1ccc(-c2nc(C(C)C)nc3c2CCN([S+](=O)([O-])c2cccc(C(F)(F)F)c2)CC3)cc1	inactive	–
O=C1CC(c2ccccc2)N(Cc2cn[nH]c2-c2ccc(F)cc2)CCCCCN1 (stereo not drawn)	inactive	–
Cc1ccc(C(=O)N2C[C@@H](CO)[C@H](c3ccncc3)C2)c(C)c1	inactive	–
O=C1CCC2(CCN(Cc3ccc4[nH]ccc4c3)CC2)CN1CCc1ccccc1	inactive	–
COCC(=O)N[C@H]1C[C@H]2C(=O)Nc3ccc(/C=C/c4ccc(OC)cc4)cc3C(=O)N2C1	inactive	–
O=c1c2nc(OCc3ccc(-n4cccn4)cc3)ccc2ncn1Cc1ccccc1	inactive	–
O=C1NCCCCCN(S(=O)(=O)c2ccc3c(c2)CCC3)[C@H]2CCCC[C@@H]12	inactive	–
Cc1ccc(OCc2nc(C3CCN(C(=O)Cc4cccc(F)c4)CC3)no2)cc1	inactive	–
CCN1CCN(C(=O)c2cn3cc(-c4ccc(C(F)(F)F)cc4)sc3n2)CC1	inactive	–
